From PubChem BioAssay AID652208 (Broad Institute, 2013)
Potency and affinity values are given separately. Activity calls are given as the source filed them.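 Rule for the calls: active = Loss of cell signal with fitted half-effect dose at or below twice the top valid tested dose; inconclusive = Poor fit, or flat fit from -70 to -30 percent; inactive = Half-effect above limit, rising signal, or flat within 30 percent.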

Test: viability loss in HEK293T cells – cell-based, cherry-picks, cytotoxicity control for HIV Vif inhibitor project, dose response (AID 652208);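 note: 0% = median neutral control wells and -100% = median staurosporine control wells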
Conditions: CellTiter-Glo luminescence, 24 h; series mostly up to 26 µM; activity change, negative = cytotoxicity: at the top concentration
In the case of `CN1CCN(C(=S)c2ccc(OCC(=O)Nc3cccc(C(F)(F)F)c3)cc2)CC1`, the “activity change, negative = cytotoxicity” value is reported as -12.2% (inactive).
With `COc1cc(-c2cnc3c(NC=O)cc(-c4cccc(NC(C)=O)c4)cn23)cc(OC)c1OC` the “activity change, negative = cytotoxicity” value was -21.3% (inactive).
With `Cc1ccc(NC(=O)Cn2ncn3c(cc4ccccc43)c2=O)c(C)c1` the “activity change, negative = cytotoxicity” value was -0.859% (inactive).
In the case of `COc1ccc(-c2cc(C(=O)Nc3cnn(Cc4ccccc4C)c3)no2)cc1OC`, the “activity change, negative = cytotoxicity” value is reported as -10.7% (inactive).
In the case of `CCc1ccc(S(=O)(=O)Nc2ccc(-c3ccc4nnc(C)n4n3)cc2)s1`, the “activity change, negative = cytotoxicity” value is reported as 5.8% (inactive).
For `CC(C)c1ccc(NC(=O)N2CCCC2C(=O)Nc2ccc(-n3cnnn3)cc2)cc1` (stereo not drawn), the “activity change, negative = cytotoxicity” value was 0.715% (inactive).
For `O=C(NCc1cccnc1)NC1(C(F)(F)F)Oc2ccc(Cl)cc2O1` (stereo not drawn), the “activity change, negative = cytotoxicity” value was 0.018% (inactive).
For `CN(C)c1ccc(/C=C2\SC(=O)N(CCc3nnc(N)s3)C2=O)cc1`, the “activity change, negative = cytotoxicity” value was -1.54% (inactive).
With `CC(C)CN(C(=O)COC(=O)CSc1ccccc1)c1c(N)n(Cc2ccccc2)c(=O)[nH]c1=O` the “activity change, negative = cytotoxicity” value was -0.439% (inactive).
In the case of `COc1ccc(-c2cc(C(=O)Nc3ccc4c(c3)OCO4)no2)cc1`, the “activity change, negative = cytotoxicity” value is reported as -13.5% (inactive).
In the case of `CCOC(=O)c1nc(Nc2ccc(C(=O)OC)cc2)c2ccccc2n1`, the “activity change, negative = cytotoxicity” value is reported as -17.9% (inactive).
For `Cc1nn(C)cc1CN(C)Cc1ccc(OCC(O)CN2CCCCC2)cc1` (stereo not drawn), the “activity change, negative = cytotoxicity” value was 0.017% (inactive).
For `CCc1ccc(N2C(=O)/C(=C/c3cccs3)N(CC(=O)OC)C2=S)cc1`, the “activity change, negative = cytotoxicity” value was -3.31% (inactive).
In the case of `COc1cc(C2C3=C(COC3=O)Oc3cc4c(cc32)OCO4)cc(OC)c1O` (stereo not drawn), the “activity change, negative = cytotoxicity” value is reported as -15.8% (inactive).
In the case of `O=C1S/C(=C/c2ccc(N3CCOCC3)o2)C(=O)N1Cc1c(F)cccc1Cl`, the “activity change, negative = cytotoxicity” value is reported as -15.8% (inactive).
For `CCn1c(/C=C/c2ccc(F)cc2)nc2ccccc2c1=O`, the “activity change, negative = cytotoxicity” value was -13.8% (inactive).
For `COC(CNC(=O)C1CCN(C(=O)c2cc3oc(C)cc3n2Cc2c(F)cccc2Cl)CC1)OC`, the “activity change, negative = cytotoxicity” value was -8.63% (inactive).
For `COc1cccc(CNc2ccc3c(c2)CCC3)c1`, the “activity change, negative = cytotoxicity” value was -9.75% (inactive).
In the case of `Cc1cccc2cc(CN(CC3CCCO3)C(=O)NC3CCCCC3)c(=O)[nH]c12` (stereo not drawn), the “activity change, negative = cytotoxicity” value is reported as 6.93% (inactive).
With `COCCN(C(=O)COC(=O)Cc1ccc(Cl)cc1)c1c(N)n(Cc2ccccc2)c(=O)[nH]c1=O` the “activity change, negative = cytotoxicity” value was -2.42% (inactive).
With `CCC(=O)Nc1ccc(-c2nnc(SCc3ccc(C(=O)Nc4nccs4)cc3)n2CC)cc1` the “activity change, negative = cytotoxicity” value was -3.47% (inactive).
With `Cc1cc(C)c(S(=O)(=O)N2CCN(S(=O)(=O)N3CCOCC3)CC2)c(C)c1` the “activity change, negative = cytotoxicity” value was 2.67% (inactive).
For `CCCn1c(=O)c(C(=O)Nc2ncccc2O)c(O)c2ccccc21`, the “activity change, negative = cytotoxicity” value was 4.21% (inactive).
With `CCN(C(=O)COc1ccc(C)cc1OC)c1cccc2ccccc12` the “activity change, negative = cytotoxicity” value was -0.891% (inactive).
With `NS(=O)(=O)c1ccc(NC(=O)CCC(=O)N2CCOCC2)cc1` the “activity change, negative = cytotoxicity” value was 3.75% (inactive).
In the case of `Cc1ccc(N(C)S(=O)(=O)c2ccc(-c3ccc(=O)[nH]n3)s2)cc1C`, the “activity change, negative = cytotoxicity” value is reported as -19.2% (inactive).
In the case of `CCCCCCn1c(N(CC)CC)nc2c1c(=O)[nH]c(=O)n2C`, the “activity change, negative = cytotoxicity” value is reported as -0.206% (inactive).
For `O=C(CCc1ccccc1)Nc1ccccc1`, the “activity change, negative = cytotoxicity” value was 5.54% (inactive).
For `CN(C)c1ccc(/C=C2\SC(N3CCCCC3)=NC2=O)cc1`, the “activity change, negative = cytotoxicity” value was -15.5% (inactive).
For `Cc1nnc(NC(=O)CSc2nnc(NC(=O)C(C)(C)C)s2)s1`, the “activity change, negative = cytotoxicity” value was 7.39% (inactive).
In the case of `CCCOc1ccc(C(O)(CCC)CCN2CCCCC2)cc1` (stereo not drawn), the “activity change, negative = cytotoxicity” value is reported as -4.04% (inactive).
In the case of `COc1ccc(S(=O)(=O)N2c3cc(Cl)ccc3Oc3nc4ccccc4nc32)cc1`, the “activity change, negative = cytotoxicity” value is reported as -16% (inactive).
For `Cc1nnc2ccc(-c3ccc(NS(=O)(=O)c4ccc(Cl)s4)cc3)nn12`, the “activity change, negative = cytotoxicity” value was 10.5% (inactive).
For `CCN(CC)C(=O)c1ccc(C(=O)c2c(C)cc(C)cc2C)cc1`, the “activity change, negative = cytotoxicity” value was -14.2% (inactive).
For `CCCCN1C(=O)/C(=C/C=C2\Oc3ccccc3N2CC)SC1=S`, the “activity change, negative = cytotoxicity” value was -20.3% (inactive).
For `COc1ccc([C@H]2CC(=O)C=C(c3cc4ccccc4s3)C2)cc1`, the “activity change, negative = cytotoxicity” value was -12.1% (inactive).
In the case of `COc1cc(NC(=O)c2ccc(C)cc2C)ccc1NC(=O)c1cccs1`, the “activity change, negative = cytotoxicity” value is reported as -17.1% (inactive).
In the case of `COc1ccc(/C=c2\s/c(=C/C(=O)c3ccc(C)cc3)[nH]c2=O)c(OC)c1`, the “activity change, negative = cytotoxicity” value is reported as -7.38% (inactive).
